Measured values: PubChem BioAssay (NCI)
Several values for one entry are separate records, joined by “and”; a condition that tells them apart may be missing. Equal entries are not always repeated. About 83,000 compounds went through this panel and 20% of them were active in at least one assay; those are over-represented in the sample as a whole.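 Assay: single dose, 48 h. Readout: percent growth (0 = no net growth; negative = cell death). Active: <10.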 Activity calls are given as the source filed them.

system: MDA-MB-468 breast; assay: NCI-60 one-dose screen, 48 h (100 = growth as untreated, 0 = no growth, -100 = all killed); settings: 10 µM unless noted

Row | SMILES | growth
1 | CCC1CN1P(=O)(OCCOC)N1CC1CC (stereo not given) | 110% (inactive)
2 | Cn1cc(-c2csc(-c3cn(CCCCN4CCOCC4)c4ccc(F)cc34)n2)c2cccnc21 | 65% (inactive)
3 | O=C(O)CNC(=O)C(Cl)(Cl)Cl | 98.8% (inactive)
4 | COC(=O)[C@@H](C[C@H](Cc1ccccc1)NC(=O)c1csc([C@@H](C[C@H](C(C)C)N(C)C(=O)[C@@H](NC(=O)[C@H]2CCCCN2C)C(C)C)OC(C)=O)n1)NC(=O)OCc1ccccc1 | 16.5% [9.5 µM] (inactive)
5 | O=C/C=C/c1ccco1 | 106% (inactive)
6 | CCOC(=O)CCN(C)C1=Nc2ccc(Cl)cc2C(c2ccccc2)=[N+]([O-])C1 | 93.7% (inactive)
7 | COc1cc([N+](=O)[O-])c2ncccc2c1[N+](=O)[O-] | 0.105% (active)
8 | COC(=O)[C@@]1(C)CC[C@]2(C)CC[C@]3(C)C4=CC=C5C(=CC(=O)C(O)=C5C)[C@]4(C)CC[C@@]3(C)[C@@H]2C1 | -66.9% (active)
9 | COc1ccc2c(c1)C1(C)CCN(C)CC(C1)C2O (stereo not given) | 101% (inactive)
10 | CCCCOCCOP(=O)(OCCOCCCC)OCCOCCCC | 91.5% (inactive)
11 | C=C(C)[C@@]12OC3(/C=C/C=C/CCCCC)O[C@@H]1[C@@H]1[C@@H]4O[C@]4(CO)[C@@H](O)[C@]4(O)C(=O)C(C)=C[C@H]4[C@@]1(O3)[C@H](C)[C@H]2OC(=O)c1ccccc1 | 56.5% (inactive)
12 | COc1ccc(CN2CCN(Cc3ccccc3)CC2)c(O)c1 | 75.5% (inactive)
13 | C/C(=C\c1ccn(-c2ccc(N)cc2C(F)(F)F)n1)[C@@H]1C[C@@H]2O[C@]2(C)CCC[C@H](C)[C@H](O)[C@@H](C)C(=O)C(C)(C)[C@@H](O)CC(=O)O1 | 28.6% (inactive)
14 | Cc1cc(N(CCCl)CCCl)ccc1/C=N\NC(=O)c1cccnc1 | -30.4% (active) and -38.6% (active)
15 | O=[N+]([O-])CC(c1ccccc1Cl)c1c(-c2ccccc2)[nH]c2ccccc12 (stereo not given) | 7.39% (active)
16 | COC(=O)C[Se]C(=O)c1ccccc1OC(C)=O | 34.8% (inactive)
17 | COc1ccc(N(CC(=O)NCCC[Te]c2ccccc2)C(=O)c2ccccc2)cc1 | 97.2% (inactive)
18 | COc1cccc2c1c(C(=O)C(=O)Nc1cc(C)no1)cn2Cc1ccc(F)cc1 | 48.4% (inactive)
19 | C[C@]12CCc3sc(Nc4ccc(OC(F)(F)F)cc4)nc3C1=CC[C@@H]1[C@@H]2CC[C@]2(C)C(=O)CC[C@@H]12 | 69.1% (inactive)
20 | CC(C)Nc1ccc(Nc2ccccc2)cc1 | 5.88% (active)

Row | SMILES | growth
21 | N/C(=N\N=C\c1ccc(-c2ccccc2)cc1)N[N+](=O)[O-] | 20% (inactive)
22 | CCCCCCCCCCCCCCCC[N+](C)(C)C | -77.9% (active) and -17% (active)
23 | CCN(CC)CCOC(=O)C(OC(C)C)(c1ccccc1)c1ccccc1 | 95.1% (inactive)
24 | CC[C@H](C)[C@H](NC(=O)NC(C)(C)C)C(=O)N(C)[C@H](C[C@@H](OC(C)=O)c1nc(C(=O)N[C@@H](Cc2ccccc2)C[C@H](C)C(=O)OC)cs1)C(C)C | 15.4% (inactive)
25 | O=C1C=C2C(=CCOC2O)O1 (stereo not given) | -55.5% (active)
26 | Cc1cc(C)c(C[N+](C)(C)C)c(C)c1C | 16.1% (inactive)
27 | COc1ccc(CN)cc1OC | 114% (inactive)
28 | CN(Cc1cccnc1)N=O | 103% (inactive)
29 | N#CCc1ccccc1 | 101% (inactive)
30 | CCOC(=O)C1C(C=C(C)C)C1(C)C (stereo not given) | 107% (inactive)
31 | CC(=O)O[C@H](C[C@H](C(C)C)N(C)C(=O)[C@@H](NC(=O)[C@H]1CCCCN1C)C(C)C)c1nc(C(=O)N[C@@H](Cc2ccccc2)C[C@H](C)C(=O)O)c(CCOCc2ccccc2)s1 | 1.12% (active)
32 | Oc1ccccc1C=NCCN=Cc1ccccc1O.[Fe] | 64.3% (inactive)
33 | O=C(O)CNC(=O)c1ccccc1 | 122% (inactive)
34 | O=c1[nH]c2ccc([N+](=O)[O-])cc2c(=O)o1 | 108% (inactive)
35 | Cc1c(O)c(CN(CCCl)CCCl)cc(CN(CCCl)CCCl)c1O | 84.4% (inactive)
36 | COc1ccc2c(c1)c(-c1nc(-c3c[nH]c4ncccc34)cs1)cn2CCCCN1CCOCC1 | 39.3% (inactive)
37 | OCCCCCNC1CCCCC1 | 97.6% (inactive)
38 | CN(C)[C@@H]1C(=O)C(C(N)=O)=C(O)[C@@]2(O)C(=O)C3=C(O)c4c(O)ccc(Cl)c4[C@@](C)(O)[C@H]3C[C@@H]12 | 105% (inactive) and 101% (inactive)
39 | O=C1c2ccccc2C(=O)N1[N+](=O)[O-] | 89.2% (inactive)
40 | Oc1ccccc1-c1ccccc1 | 105% (inactive) and 103% (inactive)
